Molecules are shown by their SMILES. Inconclusive results are not listed. Entries that show only a call come without a potency. Active and inactive are the calls of the source. The call rests on the fitted dose curve; in most records, active means well fitted cell-killing curve with a large enough effect; inconclusive means small, poorly fitted or top-dose-only effect, or effect the other way; inactive means no such curve, though single readings can be large or run the other way.
Potency means the concentration at half of the fitted maximal effect.

The assay can be described thus: Cell Viability - LYMP2-005 (AID 967). As to conditions: LYMP2-005 lymphoblastoid cell viability; series mostly up to 92.2 µM. From the text:
NIH Chemical Genomics Center [NCGC]
NIH Molecular Libraries Screening Centers Network [MLSCN]
National Institutes of Environmental Health Sciences [NIEHS]
National Toxicology Program [NTP]
We have developed a 1536-well cell-based assay for quantitative high throughput screening (qHTS) against a number of cell lines to determine in vitro cytotoxicity of small molecules. This particular assay uses a human lymphoblastoid cell line (LYMP2-005) purchased from Coriell Institute for Medical Research.
NCGC Assay Protocol Summary:
The CellTiter-Glo luminescent cell viability assay (Promega) is a homogeneous method to measure the number of viable cells in culture. The end point readout of this assay is based on quantitation of intracellular ATP, an indicator of metabolic activity, using the luciferase reaction. Luciferase catalyzes the oxidation of beetle Luciferin to oxyluciferin and light in the presence of ATP. The luminescent signal is proportional to amount of ATP present.
Using the CellTiter-Glo luminescent cell viability assay, the amount of cellular ATP was measured in the lymphoblastoid cell line with complete culture medium following compound treatment for 24 hours. The assay was performed in opaque white Kalypsys 1536-well plates. In the screen, tetraoctylammonium bromide was used as positive control. Library compounds were measured for their ability to cause acute toxicity in the cell line, as reflected by a decrease in intracellular ATP levels, in a concentration-dependent manner. […] AC50 values were determined from concentration-response data modeled with the standard Hill equation.
qHTS protocol for CellTiter Glo lymphoblastoid cellular assay
[Step] [Parameter] [Value] [Description]
1. Reagent; 5 uL; 2500 lymphoblastoid cells/well
2. Time; 5 hr; 37 C incubation
4. Controls; 23 nL; Tetraoctylammonium bromide 6.4pM to 92 uM
5. Time; 24 hr; 37 C incubation
6. Reagent; 5 uL; CellTiter Glo reagent
7. Time; 30 min; Room Temperature
8. Detection; Luminescence; Viewlux plate reader
Keywords: cell viability, cytotoxicity, lymphoblastoid cell line, luminescence, NTPHTS, NTPHTS_NCGC, NIEHS, DSSTox, MLSMR, MLSCN, NIH Roadmap, qHTS, NCGC
On to `Nc1ccn([C@H]2CS[C@@H](CO)O2)c(=O)n1`, for which the Potency entry is “inactive”. The result for `CC1=C2[C@@H]([C@H](C)CC[C@H]2/C=C(\C)C(=O)O)[C@H](O)C1` reads “inactive”; that for `CC(C)=O`, “inactive”.

`CC(O)CO` (stereo not drawn): the Potency entry is “inactive”.

Consider `IC(I)I`, for which the Potency result is “inactive”. As for `O=S(=O)(O)O`, the entry is “inactive”. The result for `Cc1ccccc1` reads “inactive”; that for `CCCCCCCC/C=C\CCCCCCCC(=O)O`, “inactive”. The result for `CCOc1ccc2c(c1)C(C)=CC(C)(C)N2` reads “inactive”. As for `CC1=C(/C=C/C(C)=C/C=C/C(C)=C/CO)C(C)(C)CCC1`, the Potency was 50.1 µM (active). As for `CCOC(C)=O`, the entry is “inactive”; as for `O=C(O)CCC(=O)C(=O)O`, “inactive”. As for `CCCCCCCC(=O)O`, the entry is “inactive”.
